The nature of test [1]: antimalarial activity against Dd2 strain (AID 2302;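 active = growth inhibition above 50% at the single 2 µM test dose, taken to imply half-maximal potency below 2 µM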;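 note: 0% = DMSO untreated growth and 100% = chloroquine plus artemisinin killed control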). The following applies: P. falciparum Dd2 in RBCs, LDH growth readout, 72 h; at 2 µM; stronger effect = higher value.
Test [2] in a line: HepG2 cytotoxicity, primary screen, cytotoxicity control for P. falciparum antimalarial project, cell-based, ATP luminescence (AID 2303;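 active = inhibition above 50%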;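 note: 0% = DMSO wells and 100% = digitonin-killed cells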). The conditions noted are these: HepG2 viability, 24-48 h, at 10 µM, stronger effect = higher value.
For test [3], the target named is L-lactate dehydrogenase (Plasmodium falciparum (isolate CDC / Honduras)) (UniProt Q27743). The test is described as follows: PfLDH activity inhibition – cell lysate, 3D7 strain, counter-screen for P. falciparum growth inhibition project (AID 2304).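 Note: 0% = vehicle and 100% = reference inhibitor.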 The conditions noted are these: P. falciparum 3D7 crude extract, LDH APAD/NBT absorbance; at 2 µM; stronger effect = higher value.

Test [4] can be described thus: inhibition of 3D7 malaria parasite growth – strain 3D7 (AID 2306).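 Note: 0% = DMSO wells and 100% = chloroquine plus artemisinin control wells.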 The following applies: P. falciparum 3D7 erythrocytic growth, LDH absorbance, 72 h; at 2 µM; stronger effect = higher value.
The target of test [5] is Calcium-dependent protein kinase 1 (Plasmodium falciparum (isolate 3D7)) (UniProt P62344). The test is described as follows: PfCDPK1 kinase inhibitors, biochemical, TCAMS library (AID 1159585; cut-off not given, nearly all actives have IC50 up to about 0.98 µM;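 note: inhibitors leave more ATP so luminescence rises with inhibition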). The following applies: recombinant PfCDPK1, Kinase-Glo ATP depletion luminescence.
The target of test [6] is Plasmodium falciparum protein kinase 6 (PK6, PF3D7_1337100) (UniProt Q8IDW1). Briefly: PfPK6 kinase inhibitors, biochemical, TCAMS library (AID 1159586). The conditions noted are these: recombinant PfPK6, Kinase-Glo ATP depletion luminescence.
For test [7], the target named is Protein kinase 7 (PK7), Plasmodium falciparum 3D7 (PF3D7_0213400) (UniProt Q7YTF7). Briefly: inhibition of Plasmodium PK7 catalytic activity – biochemical, TCAMS antimalarial set, Kinase-Glo luminescence (AID 1159587). The following applies: recombinant PfPK7, Kinase-Glo ATP depletion luminescence. In general terms: In Kinase-Glo more light means more ATP remaining.

Test [8] deals with Calcium-dependent protein kinase 4 (Plasmodium falciparum (isolate 3D7)) (UniProt Q8IBS5). The test is described as follows: PfCDPK4 kinase inhibitors, biochemical, TCAMS library (AID 1159588; cut-off not given, nearly all actives have IC50 up to about 0.91 µM). The conditions noted are these: recombinant PfCDPK4, Kinase-Glo ATP depletion luminescence.

Usually inhibition stands for the relative decrease from the control value, in per cent.

Each structure is given as a SMILES string. A number with no mark means an inactive call. For some of these results: Potency and affinity values are given separately. Active and inactive are the calls of the source. Unless noted, the rule behind the calls is not given here.

Calcium-dependent protein kinase 1 (Plasmodium falciparum (isolate 3D7)), sequence (P62344 whole entry, looked up): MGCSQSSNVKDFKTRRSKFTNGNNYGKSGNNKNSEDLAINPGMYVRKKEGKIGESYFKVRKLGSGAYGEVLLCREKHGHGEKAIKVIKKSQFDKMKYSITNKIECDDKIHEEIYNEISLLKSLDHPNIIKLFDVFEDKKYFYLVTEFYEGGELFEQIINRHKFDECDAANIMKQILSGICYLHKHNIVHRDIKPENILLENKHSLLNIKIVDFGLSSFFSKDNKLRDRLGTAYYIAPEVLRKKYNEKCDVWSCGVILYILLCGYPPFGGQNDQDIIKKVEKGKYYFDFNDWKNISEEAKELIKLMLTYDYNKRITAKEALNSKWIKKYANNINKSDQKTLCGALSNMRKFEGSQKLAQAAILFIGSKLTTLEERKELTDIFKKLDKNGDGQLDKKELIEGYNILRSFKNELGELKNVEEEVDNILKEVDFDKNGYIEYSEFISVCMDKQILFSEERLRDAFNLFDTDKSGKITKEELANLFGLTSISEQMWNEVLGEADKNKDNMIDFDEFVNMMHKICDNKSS
Calcium-dependent protein kinase 4 (Plasmodium falciparum (isolate 3D7)), sequence (Q8IBS5 whole entry, looked up): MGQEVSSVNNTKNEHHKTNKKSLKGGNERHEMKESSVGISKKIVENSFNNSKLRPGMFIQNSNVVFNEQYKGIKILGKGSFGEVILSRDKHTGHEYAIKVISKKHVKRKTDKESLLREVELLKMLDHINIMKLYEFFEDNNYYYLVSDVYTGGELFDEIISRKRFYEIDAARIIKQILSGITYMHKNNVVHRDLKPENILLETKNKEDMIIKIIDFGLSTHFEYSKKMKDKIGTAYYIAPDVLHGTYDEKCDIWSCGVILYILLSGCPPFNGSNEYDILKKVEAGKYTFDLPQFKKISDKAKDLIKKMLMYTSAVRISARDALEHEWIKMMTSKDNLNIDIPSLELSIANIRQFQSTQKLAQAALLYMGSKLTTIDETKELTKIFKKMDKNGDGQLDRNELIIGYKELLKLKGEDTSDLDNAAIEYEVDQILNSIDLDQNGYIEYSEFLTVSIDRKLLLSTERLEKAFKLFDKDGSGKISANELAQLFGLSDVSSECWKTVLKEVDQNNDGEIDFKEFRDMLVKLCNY
Plasmodium falciparum protein kinase 6 (PK6, PF3D7_1337100), sequence (Q8IDW1 1-305): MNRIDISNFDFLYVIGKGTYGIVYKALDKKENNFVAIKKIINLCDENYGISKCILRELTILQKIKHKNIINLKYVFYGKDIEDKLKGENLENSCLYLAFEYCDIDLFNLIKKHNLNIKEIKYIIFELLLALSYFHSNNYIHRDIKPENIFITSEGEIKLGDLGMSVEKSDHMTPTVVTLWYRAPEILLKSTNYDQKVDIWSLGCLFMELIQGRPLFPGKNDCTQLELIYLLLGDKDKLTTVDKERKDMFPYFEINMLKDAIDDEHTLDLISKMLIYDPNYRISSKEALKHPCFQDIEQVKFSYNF
Protein kinase 7 (PK7), Plasmodium falciparum 3D7 (PF3D7_0213400), sequence (Q7YTF7 1-343): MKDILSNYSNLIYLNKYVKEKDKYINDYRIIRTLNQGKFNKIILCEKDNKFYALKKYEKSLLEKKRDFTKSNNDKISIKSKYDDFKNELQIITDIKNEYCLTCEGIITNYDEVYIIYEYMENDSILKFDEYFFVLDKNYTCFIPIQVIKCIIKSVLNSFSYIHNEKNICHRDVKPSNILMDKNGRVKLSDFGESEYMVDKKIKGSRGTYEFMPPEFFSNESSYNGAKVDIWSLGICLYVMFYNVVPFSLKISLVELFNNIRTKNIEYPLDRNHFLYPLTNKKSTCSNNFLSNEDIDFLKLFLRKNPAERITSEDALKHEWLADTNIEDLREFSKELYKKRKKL
L-lactate dehydrogenase (Plasmodium falciparum (isolate CDC / Honduras)), sequence (Q27743 whole entry, looked up): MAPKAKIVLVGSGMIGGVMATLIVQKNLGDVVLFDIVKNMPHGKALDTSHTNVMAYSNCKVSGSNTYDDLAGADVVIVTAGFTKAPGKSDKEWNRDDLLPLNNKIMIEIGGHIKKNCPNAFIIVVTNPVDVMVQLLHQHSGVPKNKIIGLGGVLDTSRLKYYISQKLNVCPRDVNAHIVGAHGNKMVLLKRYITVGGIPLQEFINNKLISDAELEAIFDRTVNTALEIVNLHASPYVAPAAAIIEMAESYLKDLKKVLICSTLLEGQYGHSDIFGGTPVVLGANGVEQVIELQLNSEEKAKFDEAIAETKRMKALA

For the compound `O=C(C=Cc1ccc(Cl)c(Cl)c1)NCCCCCN1CCC(CCCNC(=O)c2ccc3c(c2)OCO3)CC1`, the growth inhibition in test [1] was 64% (active); in test [4], 98% (active). The figures for the inhibition in test [2] and in test [3] were 38% and -5%, respectively. In addition, the outcome in test [5], in test [6], in test [7] and in test [8] was inactive.

Turning to `N#Cc1ccc(-c2nc(CO)c(C(=O)NCCCCN3CCC(c4ccc5c(c4OCC(N)=O)CCCC5)CC3)s2)cc1`, the growth inhibition in test [1] is -1%; in test [4] it was 92% (active). In addition, the inhibition in test [2] is 9%; in test [3], 4%. In addition, the outcome in test [5], in test [6], in test [7] and in test [8] was inactive.

As to `Cc1cc(N[C@@H](Cc2ccccc2)C(=O)NCc2cccs2)nc(Nc2ccccc2)n1`, the values for the growth inhibition in test [1] and in test [4] were 36% and 96% (active), respectively. Also, the inhibition was 3% in test [2] and -2% in test [3]. The result in test [5], in test [6], in test [7] and in test [8] was inactive.

`Cc1cccc(CNc2nc(C)cc(N[C@@H](Cc3ccccc3)C(=O)NC3CCCC3)n2)c1`: the results for the growth inhibition in test [1] and in test [4] were 97% (active) and 100% (active), respectively. The figures for the inhibition in test [2] and in test [3] were 51% (active) and -3%, respectively. Moreover, the result in test [5], in test [6], in test [7] and in test [8] was inactive.

For the compound `Nc1c2ccccc2nc2cc([N+](=O)[O-])ccc12`, the growth inhibition in test [1] was 26%; in test [4] it was 98% (active). The inhibition in test [2] was 92% (active); in test [3] it was -1%. In addition, the outcome in test [5], in test [6], in test [7] and in test [8] was inactive.

As to `CCN(CC)Cc1cccc(-c2cc3c(-c4ccc(C(=O)O)c(C(C)C)c4)ccnc3[nH]2)c1OC`, the growth inhibition in test [1] and in test [4] was 99% (active) each time. Further, the inhibition in test [2] is 57% (active); in test [3], -2%. The outcome in test [5], in test [6], in test [7] and in test [8] was inactive.

For the compound `c1ccc2nc(NCCCCCCCCNc3ccc4ccccc4n3)ccc2c1`, the growth inhibition in test [1] was 37%; in test [4], 100% (active). Besides, the inhibition in test [2] was 52% (active); in test [3], -5%. The outcome in test [5], in test [6], in test [7] and in test [8] was inactive.

For `CC(C)=CCc1c(-c2ccc(O)cc2O)oc2c3c(cc(O)c2c1=O)OC(C)(C)C=C3`, the growth inhibition in test [1] is 8%; in test [4], 89% (active). Besides, the figures for the inhibition in test [2] and in test [3] were 1% and 5%, respectively. For the same compound, the result in test [5], in test [6], in test [7] and in test [8] was inactive.

Take `N#Cc1ccc(C(=O)NC2CCN(CCCCCNC(=O)/C=C/c3ccc(Cl)c(Cl)c3)CC2)cc1`: the results for the growth inhibition in test [1] and in test [4] were 1% and 98% (active), respectively. In addition, the inhibition was 13% in test [2] and -4% in test [3]. Besides, the outcome in test [5], in test [6], in test [7] and in test [8] was inactive.

Take `CCCCCCN1CCC(CNCc2cccc([N+](=O)[O-])c2)CC1`: the growth inhibition is 15% in test [1] and 95% (active) in test [4]. The values for the inhibition in test [2] and in test [3] were 16% and -1%, respectively. The result in test [5], in test [6], in test [7] and in test [8] was inactive.

Turning to `O=C(NCCCN1CCC(NC(=O)c2ccc(-c3cccnc3)cc2)CC1)c1ccc(Cl)c(Cl)c1`, the growth inhibition in test [1] was 23%; in test [4], 94% (active). Besides, the inhibition in test [2] is 17%; in test [3], -5%. The outcome in test [5], in test [6], in test [7] and in test [8] was inactive.

For the compound `Cc1nc(-c2cccc(Nc3nccc(NCC(O)c4cccc(C(F)(F)F)c4)n3)c2)cs1` (stereo not given), the growth inhibition is 99% (active) in test [1] and 100% (active) in test [4]. Further, the inhibition was 14% in test [2] and 0% in test [3]. In addition, the outcome in test [5], in test [6], in test [7] and in test [8] was inactive.

On to `CC(=O)c1ccccc1OCCSc1nnc(Cc2cccs2)n1C1CCCCC1`, for which the results for the growth inhibition in test [1] and in test [4] were 1% and 87% (active), respectively. Further, the values for the inhibition in test [2] and in test [3] were 19% and -5%, respectively. Moreover, the result in test [5], in test [6], in test [7] and in test [8] was inactive.

`O=C(/C=C/c1ccc(Cl)c(Cl)c1)NCCCCCN1CCC(NC(=O)Nc2ccc(C(F)(F)F)cc2)C1` (stereo not given): the results for the growth inhibition in test [1] and in test [4] were 6% and 100% (active), respectively. In addition, the results for the inhibition in test [2] and in test [3] were 11% and -2%, respectively. In addition, the result in test [5], in test [6], in test [7] and in test [8] was inactive.

Consider `Cc1cc2c(cc1Cl)N(C(=O)Nc1cc(F)cc(-c3cncnc3)c1)CC2`, for which the growth inhibition in test [1] was 59% (active); in test [4], 96% (active). The inhibition in test [2] was -4%; in test [3] it was -6%. Also, the result in test [5], in test [6], in test [7] and in test [8] was inactive.

As for `CN1CCCC(CN2CCN(Cc3cccc(-c4ccc(-c5nc6ccc(C(F)(F)F)cc6[nH]5)cc4)c3)CC2)C1` (stereo not given), the growth inhibition in test [1] was 96% (active); in test [4], 99% (active). The inhibition in test [2] was 100% (active); in test [3], 5%. The outcome in test [5], in test [6], in test [7] and in test [8] was inactive.

For `Cc1nc(-c2cccc3c(NC(=O)N4CCc5cc6nccc(N7CCN(C)CC7)c6cc54)cccc23)no1`, the growth inhibition is 97% (active) in test [1] and 100% (active) in test [4]. Also, the inhibition in test [2] was 45%; in test [3], 2%. In addition, the outcome in test [5], in test [6], in test [7] and in test [8] was inactive.

For the compound `c1ccc2[nH]c(-c3ccc(-c4ccc(CNCCc5ccncc5)cc4)s3)nc2c1`, the growth inhibition in test [1] was 98% (active); in test [4] it was 101% (active). The inhibition was 28% in test [2] and -6% in test [3]. Besides, the outcome in test [5], in test [6], in test [7] and in test [8] was inactive.

As for `CC(O)C1CCCCN1C(=O)c1cccc(-c2ccc(-c3nc4ccccc4[nH]3)s2)c1` (stereo not given), the growth inhibition in test [1] was 23%; in test [4] it was 100% (active). Further, the inhibition was 24% in test [2] and -1% in test [3]. In addition, the outcome in test [5], in test [6], in test [7] and in test [8] was inactive.

As for `Cc1cc(NCCC(=O)NCc2cccc(F)c2)nc(Nc2ccccc2)n1`, the growth inhibition is 15% in test [1] and 94% (active) in test [4]. In addition, the inhibition in test [2] is -4%; in test [3], -3%. Further, the result in test [5], in test [6], in test [7] and in test [8] was inactive.

Source of the values: PubChem BioAssay.
